Shown are actives, neighbours in structure and some others; about 4% of the full set was active somewhere.
TWEAK Fn14 block: TWEAK-Fn14 signaling inhibition. TWEAK-stimulated Fn14 reporter cells, luciferase luminescence, 8 h. inhibition, % at 10 µM. hit rate 2% among 360,000. AID 1159606; in the data active = inhibition above about 50%
TROY NFkB inh: inhibitors of TROY-dependent NF-kB signaling; Q293 LMP1-TROYcd NF-kB luciferase reporter, 4 h; inhibition, % at 10 µM; hit rate 0.98% among 360,000; AID 1347056;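 active = compounds whose plate-normalised and pattern-corrected inhibition of the luciferase reporter signal at the single screening dose is 50% or more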
CF NFkB block: inhibitors of cystic fibrosis induced NF-kB; KKLEB NF-kB-GFP reporter, PAF-induced, GFP fluorescence overnight; inhibition, % at 5 µM; hit rate 0.86% among 360,000; AID 588850;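 active = at least 50% inhibition at 5 µM, scaled per plate between neutral and stimulator controls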;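 also: PAF is a Pseudomonas aeruginosa culture filtrate used as stimulus; plate controls were PAF-stimulated DMSO wells for no effect and unstimulated DMSO wells for full effect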
HIF-2a inh: HIF-2a inhibition. 786-0 RCC cells HIF-2a reporter, luciferase luminescence, overnight. hit rate 0.72% among 360,000. inhibition, % at 18.8 µM;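 active = inhibition of the luminescence signal of 40% or more relative to plate controls, in a single-dose primary screen at 18.75 µM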
KKLEB cytotox: CF airway cell cytotoxicity counter-screen; KKLEB CF airway cells viability, ATPlite luminescence, overnight; hits give low values; cells stimulated with P. aeruginosa culture filtrate; activity change (cytotoxicity), % at 5 µM; hit rate 0.36% among 360,000;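 active = corrected activity change at or below -50% at 5 µM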
Peg3 prom inh: reduces Peg3 promoter-driven luciferase expression in HeLa; hit rate 1.7% among 360,000; inhibition, % at 20 µM; AID 588405; HeLa PEG-Prom luciferase reporter, luminescence, overnight;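 active = inhibition of at least 50% at 20 µM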
Mdm2-MdmX confirm: Mdm2/MdmX (human) interaction inhibition, confirmed; shares compounds with HIF-2a inh; AID 504601; inhibition, % at 8 µM; hit rate 99% among 740; SaOS-2 split-luciferase Mdm2/MdmX complementation, luminescence;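 active = mean inhibition of the luminescence signal across two replicates at or above 26 percent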
Target sequence (O15151 whole entry, looked up): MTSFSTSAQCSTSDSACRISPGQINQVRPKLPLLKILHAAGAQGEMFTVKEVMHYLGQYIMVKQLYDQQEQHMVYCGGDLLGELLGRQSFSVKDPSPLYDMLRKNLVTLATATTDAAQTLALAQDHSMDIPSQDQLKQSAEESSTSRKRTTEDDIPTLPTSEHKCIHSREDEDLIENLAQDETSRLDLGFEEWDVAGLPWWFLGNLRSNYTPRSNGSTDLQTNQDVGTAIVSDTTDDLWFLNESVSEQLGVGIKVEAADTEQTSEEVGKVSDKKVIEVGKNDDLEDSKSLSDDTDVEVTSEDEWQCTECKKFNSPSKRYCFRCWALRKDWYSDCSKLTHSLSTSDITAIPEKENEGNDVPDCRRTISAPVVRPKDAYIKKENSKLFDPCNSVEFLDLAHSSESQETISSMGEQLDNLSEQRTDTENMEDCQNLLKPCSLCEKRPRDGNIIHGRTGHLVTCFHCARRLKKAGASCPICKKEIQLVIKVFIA
Target sequence (Q00987 whole entry, looked up): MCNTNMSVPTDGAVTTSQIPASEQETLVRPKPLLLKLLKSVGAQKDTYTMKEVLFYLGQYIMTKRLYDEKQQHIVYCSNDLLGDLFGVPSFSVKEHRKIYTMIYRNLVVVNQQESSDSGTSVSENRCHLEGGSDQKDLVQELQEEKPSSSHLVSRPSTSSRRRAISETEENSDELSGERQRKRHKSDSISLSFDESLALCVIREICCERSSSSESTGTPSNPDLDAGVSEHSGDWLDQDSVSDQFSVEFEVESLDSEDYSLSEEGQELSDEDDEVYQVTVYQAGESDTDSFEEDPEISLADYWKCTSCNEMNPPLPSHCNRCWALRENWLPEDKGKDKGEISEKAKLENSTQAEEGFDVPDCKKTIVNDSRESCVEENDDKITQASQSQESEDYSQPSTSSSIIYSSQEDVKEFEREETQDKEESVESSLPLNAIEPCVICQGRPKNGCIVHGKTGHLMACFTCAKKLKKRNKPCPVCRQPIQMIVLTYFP
HIF-2a inh conf: confirmation of HIF-2a inhibitors. AID 651580. hit rate 56% among 1,800. shares compounds with HIF-2a inh. 786-0 RCC cells, HIF-2a luciferase reporter luminescence, overnight. inhibition, % at 18.8 µM;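 active = mean inhibition across four replicates of at least 40 percent at the single tested concentration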
HIF-1a counter: counter-screen for HIF-2a inhibitors: HIF-1a inhibition in MiaPaCa-2 cells. shares compounds with HIF-2a inh. MiaPaCa-2 HIF-1a luciferase reporter, desferoxamine, overnight. inhibition, % at 18.8 µM. hit rate 72% among 1,800;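 active = mean inhibition of the reporter signal across four replicates at the single tested dose of 50% or more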
An asterisk follows results filed as active; x = no result shown.

SMILES	TWEAK Fn14 block	TROY NFkB inh	CF NFkB block	HIF-2a inh	KKLEB cytotox	Peg3 prom inh	HIF-2a inh conf	HIF-1a counter	others
CC(=O)Nc1ccc(NC(=O)c2ccc(-c3ccnn3C)c3ccoc23)cc1	1.2	-0.7	4.8	61.0*	-2.7	-80.0	85.5*	34.1
COc1ccccc1-[n+]1c(C)cc(/C=C2\Sc3ccccc3N2C)cc1C	89.2*	81.7*	-32.1	57.4*	-43.0	67.3*	x	x	Mdm2-MdmX confirm=103.2*
Cc1coc2c1C(=O)C(=O)c1c-2ccc2c(C)cccc12	26.4	1.2	34.0	-86.8	-28.2	45.6	x	x
CCOC(=O)/C(=C/c1c(C)n(C)c2ccc([N+](=O)[O-])cc12)C(C)=O	72.6*	50.5*	2.3	72.3*	-8.8	48.6	70.2*	59.5*
C#CC(=O)N(c1ccc(OC)cc1OC)C(C(=O)NC1CCCC1)c1cccs1 (stereo not given)	37.2	5.0	94.1*	95.7*	-92.9*	100.5*	99.3*	105.8*	Mdm2-MdmX confirm=102.0*
COC(=O)c1c(NC(=O)c2nc3ccccc3s2)sc2c1CC(C)(C)NC2(C)C	-68.4	-8.7	33.7	23.3	-31.7	104.5*	x	x	Mdm2-MdmX confirm=92.7*
Cc1sc2nc(C3CC3)nc(SCC(=O)N3c4ccccc4CC3C)c2c1C (stereo not given)	28.4	24.9	3.3	-5.7	-10.6	15.6	x	x	Mdm2-MdmX confirm=101.0*
COc1ccc2nc(NC(=O)c3ccc(NC(=O)C4CCCO4)cc3)sc2c1 (stereo not given)	7.9	9.2	-19.6	-195.9	20.1	-75.7	x	x
C[C@@H]1CC=C[C@H]2[C@H]1C(=O)N(Cc1ccccc1)[C@H]2c1ccc2ccccc2c1	17.9	4.5	41.9	44.1*	-17.2	21.3	8.0	51.9*
CCc1nc2c(OCCOc3ccc(F)cc3)cccn2c1N(C=O)Cc1ccccc1	7.0	3.8	4.7	-2.9	-14.0	4.1	x	x
CC(=O)Nc1ccc(S(=O)(=O)N2CCC(C(=O)O)(c3ccccc3)CC2)cc1	-5.3	-1.6	-7.0	12.9	12.3	-0.6	x	x
CC(OC(=O)CCCSc1nc2ccccc2s1)C(=O)NC(N)=O (stereo not given)	21.9	10.9	-5.1	49.6*	3.1	22.5	84.5*	62.6*
COc1ccc(-n2nc3c(N4CCC(C(=O)NCc5ccccc5C)CC4)nnc(C)c3c2C)cc1	-1.1	-11.5	35.7	90.6*	-29.4	103.5*	64.7*	96.4*	Mdm2-MdmX confirm=102.7*
C(#CC12CC3CC(CC(C3)C1)C2)CN1CCOCC1	0.6	19.8	4.2	40.8*	-4.1	1.6	3.9	-5.5
C(=N\Nc1nc2ccccc2s1)/c1ccccn1	x	x	x	x	x	x	x	x	Mdm2-MdmX confirm=95.2*
Nc1ccc(C(=O)N/N=C\c2ccc(OC(=O)c3ccccc3Cl)cc2)cc1	-10.0	11.8	-23.0	-21.8	-1.2	-1.1	x	x
COc1cc(NC(=O)CCCN2C(=O)NC(C)(C)C2=O)cc(OC)c1	-18.3	-3.3	-6.3	5.4	11.4	2.5	x	x
Cn1c(=O)c2c(nc(NCCNC(=O)c3ccco3)n2Cc2ccc(F)cc2)n(C)c1=O	31.1	4.5	7.6	7.6	-8.9	-7.3	x	x
CCOC(=O)c1nnc(-c2ccccc2)nc1Sc1c(Cl)cccc1Cl	26.9	9.5	22.5	62.5*	-1.5	64.0*	19.6	65.3*
O=C(CSc1nnc(NC(=O)c2ccc(F)cc2F)s1)NC1CC1	6.5	-25.7	-0.4	-73.4	7.6	-67.1	x	x
CCc1ccc(/C=C2/Sc3ccccc3N(CC(=O)NCCCN3CCOCC3)C2=O)cc1	-21.7	-23.7	-6.9	-38.5	-4.6	-14.8	x	x
CCOC(=O)N1CCN(S(=O)(=O)c2c(C)nc3scc(C)n3c2=O)CC1	1.8	3.5	5.3	17.9	-8.7	8.7	x	x
O=c1cc(CCl)nc(Cc2c(Cl)cccc2Cl)[nH]1	24.9	1.5	30.8	28.4	-21.1	29.6	x	x
COCCN(Cc1ccccc1)C(=O)c1cccc(S(=O)(=O)N2CCN(Cc3ccccc3)CC2)c1	25.1	8.5	7.0	11.0	-9.1	20.4	x	x
COc1cc(N2C(=O)C=CC2=O)c(OC)cc1Cl	30.3	-17.1	22.5	40.5*	-2.1	105.7*	80.2*	0.5
SMILES	TWEAK Fn14 block	TROY NFkB inh	CF NFkB block	HIF-2a inh	KKLEB cytotox	Peg3 prom inh	HIF-2a inh conf	HIF-1a counter	others
Cc1ccc(C(=O)C(C(=O)/C=C/c2ccccc2)=C2SCCCS2)cc1	45.8	-1.5	-3.1	92.9*	-7.3	109.5*	86.3*	102.9*	Mdm2-MdmX confirm=103.2*
CC(=O)c1cccc(NC(=O)CSc2nc3ccccc3c(=O)n2CCCN2CCOCC2)c1	-9.6	-5.7	-12.3	5.5	-4.2	-14.9	x	x
CCN(CC)c1ccc(/C=N/NC(=O)c2cccc(S(=O)(=O)N3CCOCC3)c2)c(O)c1	-2.4	0.4	4.5	9.9	-17.3	37.8	x	x	Mdm2-MdmX confirm=91.2*
COc1cccc(/C=N/NC(=O)c2c(-c3ccccc3)noc2C)c1OC	14.3	7.5	-15.2	11.6	1.1	-2.4	x	x
CC(C)CC(=O)/C(=C\c1ccc(Cl)cc1Cl)n1cncn1	106.3*	73.5*	86.1*	94.4*	-81.3*	104.7*	93.9*	107.2*
NC1=NC[C@H](c2ccccc2)N1CC1CCCCC1	9.4	6.5	3.7	4.7	-13.5	-8.5	x	x
Cc1ccc(-n2ncc(Br)c(Br)c2=O)cc1	78.3*	68.7*	69.1*	92.3*	-35.9	102.2*	98.7*	102.2*
Nc1ccc(-c2cc3ccccc3c(=O)o2)cc1	49.5	-3.3	-46.9	82.0*	12.2	-44.6	90.6*	54.4*
CCOC(=O)Cc1ccc(NC(=O)c2ccc(C(C)(C)C)cc2)cc1	24.6	-5.0	7.8	90.3*	-10.2	-44.8	97.1*	76.6*
CCCN(CCC)S(=O)(=O)c1ccc(N2CCCC2=O)c([N+](=O)[O-])c1	-18.5	-5.0	6.9	20.2	-3.2	16.7	x	x
CCCCn1c(=O)[nH]c(=O)c2c1nc(Cn1ncc(Cl)c(Cl)c1=O)n2CCC	93.8*	70.8*	103.4*	95.9*	-80.7*	103.6*	71.2*	97.4*	Mdm2-MdmX confirm=103.5*
N#CCC(=O)N/N=C/c1cc([N+](=O)[O-])ccc1N1CCCC1	-41.2	-39.1	-105.9	6.0	-1.5	-56.5	x	x
Cc1ccccc1NS(=O)(=O)c1ccc(C(=O)NCC(C)(C)N2CCOCC2)cc1	-0.2	12.5	20.7	2.9	1.5	17.6	x	x

Source: PubChem BioAssay
